Inconclusive results are not listed. The source made the active and inactive calls. Rule for the calls, unless noted: active = hit-call score of the fitted dose curve at least 0.9, where 1 is the maximum; inactive = score below 0.9.
Columns and labels:
[1] = target: Peroxisome proliferator-activated receptor gamma (Homo sapiens) (UniProt P37231); experiment: OT_PPARg_PPARgSRC1_0480: Odyssey Thera (OT) 8-hour Protein-Complementation Assay for Peroxisome Proliferator-activated Receptor Gamma / SRC-1 Co-activator (AID 2283387; active = hit-call score of the fitted dose curve at least 0.9, where 1 is the maximum;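 note: nuclear to cytoplasmic split Venus YFP fluorescence ratio reporting PPARg SRC-1 interaction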)
Procedure, shortened: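 Protein-fragment complementation in HEK293T: Venus YFP halves (residues 1-158, 159-239, mutated to IFP1/IFP2) fused to PPARg/SRC-1. 8 h exposure; N/C ratio at 488 nm; DMSO negative control.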

[2] = target: Peroxisome proliferator-activated receptor gamma (Homo sapiens) (UniProt P37231); experiment: OT_PPARg_PPARgSRC1_1440: Odyssey Thera (OT) 24-hour Protein-Complementation Assay for Peroxisome Proliferator-activated Receptor Gamma/ SRC-1 Co-activator (AID 2283388; active = hit-call score of the fitted dose curve at least 0.9, where 1 is the maximum;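 note: nuclear to cytoplasmic ratio of reconstituted Venus YFP fluorescence in fixed imaged cells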)
Procedure, shortened: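 Transient HEK293T, YFP fragments 1-158/159-239 (mutant IFP1/IFP2) fused to PPARg/SRC-1; 24 h dosing; fix 4% formaldehyde, Draq5; Opera imaging 488/635 nm; N/C ratio, gain vs DMSO.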

[3] = CEETOX_H295R_11DCORT: CeeTox H295R High-throughput Steroidogenesis Assay for 11-Deoxycortisol (11DCORT) (AID 2283432); settings: actives raise or lower the signal;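 for AC50: human adrenal H295R cells prestimulated with 10 µM forskolin for 48 h; 11-deoxycortisol secreted into the medium measured by LC-MS/MS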
Procedure, shortened: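 Adrenal carcinoma line H295R, run per OECD 456 with minor changes, was forskolin-stimulated (10 uM, 48 h) before a 48 h chemical exposure at 0.1% DMSO. Secreted 11-deoxycortisol was quantified by HPLC-MS/MS.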

[4] = CEETOX_H295R_OHPREG: CeeTox H295R High-throughput Steroidogenesis Assay for OH-Pregnenolone (OHPREG) (AID 2283434); settings: actives raise or lower the signal
Procedure, shortened: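 Readout: HPLC-MS/MS of 17alpha-hydroxypregnenolone in medium after 48 h chemical exposure of H295R cells pretreated with forskolin. Values fitted bidirectionally relative to DMSO; chemicals reducing viability to 20–70% were retested after 10-fold dilution.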

[5] = CEETOX_H295R_OHPROG: CeeTox H295R High-throughput Steroidogenesis Assay for OH-Progesterone (OHPROG) (AID 2283435); settings: actives raise or lower the signal;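 for AC50: human adrenal H295R cells primed 48 h with 10 µM forskolin; 17alpha-hydroxyprogesterone secreted into medium measured by HPLC-MS/MS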
Procedure, shortened: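 Steps: seed H295R cells and adhere overnight; stimulate with 10 uM forskolin for 48 h; replace with chemical-containing medium (0.1% DMSO) for 48 h; extract medium with MTBE; quantify 17alpha-hydroxyprogesterone by reverse-phase C18 HPLC-MS/MS against a 7-point curve.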

[6] = CEETOX_H295R_CORTIC: CeeTox H295R High-throughput Steroidogenesis Assay for Corticosterone (CORTIC) (AID 2283437); settings: actives raise or lower the signal;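 note: corticosterone secreted into medium quantified by mass spectrometry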
Procedure, shortened: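 Steps: seed H295R, adhere overnight; 10 uM forskolin 48 h; replace with chemical (0.1% DMSO) 48 h; extract medium with MTBE; quantify corticosterone by HPLC-MS/MS; score bidirectionally vs DMSO.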

[7] = CEETOX_H295R_CORTISOL: CeeTox H295R High-throughput Steroidogenesis Assay for Cortisol (AID 2283438); settings: actives raise or lower the signal
Procedure, shortened: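 Cortisol synthesis by H295R cells is measured 48 h after chemical dosing, following a 48 h stimulation with 10 uM forskolin. Hormone is extracted and quantified by HPLC-MS/MS, and activity is fitted bidirectionally against the DMSO control.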

[8] = CEETOX_H295R_DOC: CeeTox H295R High-throughput Steroidogenesis Assay for DOC (AID 2283439); settings: actives raise or lower the signal
Procedure, shortened: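 Steps: seed H295R, adhere overnight; 10 uM forskolin 48 h; replace with chemical medium (0.1% DMSO) 48 h; collect medium, MTBE extraction, HPLC-MS/MS for DOC. Viability then checked by MTT; cytotoxic chemicals diluted until viability ≥70%.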

[9] = CEETOX_H295R_PROG: CeeTox H295R High-throughput Steroidogenesis Assay for Progesterone (PROG) (AID 2283442); settings: actives raise or lower the signal;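 for AC50: human H295R adrenal cells primed with 10 µM forskolin before dosing; progesterone secreted into medium by H295R cells measured by HPLC-MS/MS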
Procedure, shortened: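 Adrenal H295R line, forskolin-stimulated (10 uM, 48 h) before dosing. 48 h exposure, 0.1% DMSO vehicle. Secreted progesterone by reverse-phase HPLC with ESI+ MS/MS quantification; DMSO-normalised bidirectional curve fit.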

[10] = read-out: Tumor necrosis factor receptor superfamily member 6 (Homo sapiens) (UniProt P25445); experiment: LTEA_HepaRG_FAS: Life Technologies and Expression Analysis (LTEA) Assay for Fas cell surface death receptor (FAS) using HepaRG (AID 2283447); settings: mRNA level, 48 h; actives raise or lower the signal
Procedure, shortened: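 Differentiated human HepaRG cells, pre-cultured 48 h, were exposed in duplicate for 48 h to 8-point half-log concentrations (top 100 uM, 0.5% DMSO) in serum-free induction medium; FAS mRNA measured by qRT-PCR, normalized to ACTB/GAPDH/POLR2A, bidirectional fit versus DMSO.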

[11] = read-out: Fatty acid synthase (Homo sapiens) (UniProt P49327); experiment: LTEA_HepaRG_FASN: Life Technologies and Expression Analysis (LTEA) Assay for Fatty Acid Synthase (FASN) using HepaRG (AID 2283448); settings: mRNA level, 48 h; actives raise or lower the signal
Procedure, shortened: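 Cells were plated, cultured 48 h, switched to serum-free induction medium, then dosed in duplicate (max 100 uM, half-log dilutions, 0.5% DMSO) for 48 h. RNA was then isolated and FASN quantified by qRT-PCR.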

[12] = read-out: Cyclin D2 (CCND2), CCND2 (gene 894); experiment: LTEA_HepaRG_CCND2: Life Technologies and Expression Analysis (LTEA) Assay for Cyclin D2 (CCND2) using HepaRG (AID 2283449); settings: mRNA level, 48 h; actives raise or lower the signal;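 note: CCND2 transcript measured by TaqMan qRT-PCR and normalised to three housekeeping genes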
Procedure, shortened: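 In this HepaRG study, an eight-point concentration series (max 100 uM, 0.5% DMSO) is applied for 48 h. CCND2 mRNA change is derived by qRT-PCR normalised to ACTB, GAPDH and POLR2A.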

[13] = read-out: Cyclin Dependent Kinase Inhibitor 1A (CDKN1A), CDKN1A (gene 1026); experiment: LTEA_HepaRG_CDKN1A: Life Technologies and Expression Analysis (LTEA) Assay for Cyclin Dependent Kinase Inhibitor 1A (CDKN1A) using HepaRG (AID 2283450); settings: mRNA level, 48 h; actives raise or lower the signal
Procedure, shortened: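 Cryopreserved HepaRG cells were plated and cultured 48 h, then switched to serum-free induction medium. Chemicals (eight half-log concentrations, top 100 uM, 0.5% DMSO) were applied for 48 h. Lysates underwent qRT-PCR for CDKN1A with housekeeping normalization.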

[14] = read-out: Cyclin D1 (CCND1), CCND1 (gene 595); experiment: LTEA_HepaRG_CCND1: Life Technologies and Expression Analysis (LTEA) Assay for Cyclin D1 (CCND1) using HepaRG (AID 2283451); settings: mRNA level, 48 h; actives raise or lower the signal;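 for AC50: TaqMan qRT-PCR transcript level normalised to ACTB GAPDH and POLR2A housekeeping genes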
Procedure, shortened: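 Human liver HepaRG line; 48 h dosing, 8 conc. ≤100 uM, 0.5% DMSO; TaqMan qRT-PCR mRNA, 3 housekeeping genes; bidirectional curve fit vs DMSO.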

[15] = read-out: catalase (CAT), CAT (gene 847); experiment: LTEA_HepaRG_CAT: Life Technologies and Expression Analysis (LTEA) Assay for catalase (CAT) using HepaRG (AID 2283452); settings: mRNA level, 48 h; actives raise or lower the signal;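 for AC50: TaqMan qRT-PCR signal normalized to ACTB GAPDH and POLR2A housekeeping genes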
Procedure, shortened: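 Differentiated HepaRG cells in serum-free induction medium were dosed 48 h in duplicate, eight half-log concentrations from 100 uM in 0.5% DMSO. Transcript measured by TaqMan qRT-PCR, normalised to ACTB/GAPDH/POLR2A, fitted bidirectionally against DMSO.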

[16] = read-out: flavin-containing dimethylaniline monooxygenases 3 (FMO3), FMO3 (gene 2328); experiment: LTEA_HepaRG_FMO3: Life Technologies and Expression Analysis (LTEA) Assay for flavin-containing dimethylaniline monooxygenases 3 (FMO3) using HepaRG (AID 2283453); settings: mRNA level, 48 h; actives raise or lower the signal;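 for AC50: FMO3 transcript by TaqMan qRT-PCR normalized to ACTB GAPDH and POLR2A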
Procedure, shortened: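 FMO3 transcript quantified by TaqMan qRT-PCR against three housekeeping genes after 48 h chemical exposure of HepaRG cells. Eight-point half-log series, top 100 uM, 0.5% DMSO vehicle; phenobarbital 1mM induction control; up- or down-regulation fitted.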

[17] = read-out: Cytochrome P450 (CYP1A1), CYP1A1 (gene 1543); experiment: LTEA_HepaRG_CYP1A1: Life Technologies and Expression Analysis (LTEA) Assay for Cytochrome P450 (CYP1A1) using HepaRG (AID 2283454); settings: mRNA level, 48 h; actives raise or lower the signal
Procedure, shortened: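 Induction of CYP1A1 mRNA in a human hepatic cell line was measured 48 h after dosing, with 1 mM phenobarbital as induction positive control and 0.5% DMSO vehicle as baseline for bidirectional curve fitting.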

[18] = CEETOX_H295R_ESTRADIOL: CeeTox H295R High-throughput Steroidogenesis Assay for Estradiol (AID 2283440); settings: actives raise or lower the signal;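 note: estradiol secreted into medium quantified by LC-MS/MS after dansyl derivatisation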
Procedure, shortened: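 Following OECD 456 with minor changes, H295R cells received 10 uM forskolin for 48 h and then test chemical for 48 h. Hormone output was read by HPLC-MS/MS, with cytotoxic concentrations diluted until MTT viability reached ≥70%.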

[19] = CEETOX_H295R_ESTRONE: CeeTox H295R High-throughput Steroidogenesis Assay for Estrone (AID 2283441); settings: actives raise or lower the signal
Procedure, shortened: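 Estrone secreted into medium quantified by LC-MS/MS after dansyl chloride derivatization, following 48 h chemical exposure (0.1% DMSO final) of forskolin-prestimulated (10 uM, 48 h) H295R cells; gain or loss fitted against DMSO; MTT viability in same wells.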

[20] = CEETOX_H295R_ANDR: CeeTox H295R High-throughput Steroidogenesis Assay for Androstenedione (ANDR) (AID 2283436); settings: actives raise or lower the signal;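 note: human H295R adrenal cells exposed for 48 h with androstenedione measured in medium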
Procedure, shortened: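 Steroidogenesis in H295R adrenal cells after 48 h dosing; androstenedione quantified by LC-MS/MS, with DMSO as negative control and baseline for bidirectional curve fitting.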

Fatty acid synthase (Homo sapiens), sequence (P49327 whole entry, looked up): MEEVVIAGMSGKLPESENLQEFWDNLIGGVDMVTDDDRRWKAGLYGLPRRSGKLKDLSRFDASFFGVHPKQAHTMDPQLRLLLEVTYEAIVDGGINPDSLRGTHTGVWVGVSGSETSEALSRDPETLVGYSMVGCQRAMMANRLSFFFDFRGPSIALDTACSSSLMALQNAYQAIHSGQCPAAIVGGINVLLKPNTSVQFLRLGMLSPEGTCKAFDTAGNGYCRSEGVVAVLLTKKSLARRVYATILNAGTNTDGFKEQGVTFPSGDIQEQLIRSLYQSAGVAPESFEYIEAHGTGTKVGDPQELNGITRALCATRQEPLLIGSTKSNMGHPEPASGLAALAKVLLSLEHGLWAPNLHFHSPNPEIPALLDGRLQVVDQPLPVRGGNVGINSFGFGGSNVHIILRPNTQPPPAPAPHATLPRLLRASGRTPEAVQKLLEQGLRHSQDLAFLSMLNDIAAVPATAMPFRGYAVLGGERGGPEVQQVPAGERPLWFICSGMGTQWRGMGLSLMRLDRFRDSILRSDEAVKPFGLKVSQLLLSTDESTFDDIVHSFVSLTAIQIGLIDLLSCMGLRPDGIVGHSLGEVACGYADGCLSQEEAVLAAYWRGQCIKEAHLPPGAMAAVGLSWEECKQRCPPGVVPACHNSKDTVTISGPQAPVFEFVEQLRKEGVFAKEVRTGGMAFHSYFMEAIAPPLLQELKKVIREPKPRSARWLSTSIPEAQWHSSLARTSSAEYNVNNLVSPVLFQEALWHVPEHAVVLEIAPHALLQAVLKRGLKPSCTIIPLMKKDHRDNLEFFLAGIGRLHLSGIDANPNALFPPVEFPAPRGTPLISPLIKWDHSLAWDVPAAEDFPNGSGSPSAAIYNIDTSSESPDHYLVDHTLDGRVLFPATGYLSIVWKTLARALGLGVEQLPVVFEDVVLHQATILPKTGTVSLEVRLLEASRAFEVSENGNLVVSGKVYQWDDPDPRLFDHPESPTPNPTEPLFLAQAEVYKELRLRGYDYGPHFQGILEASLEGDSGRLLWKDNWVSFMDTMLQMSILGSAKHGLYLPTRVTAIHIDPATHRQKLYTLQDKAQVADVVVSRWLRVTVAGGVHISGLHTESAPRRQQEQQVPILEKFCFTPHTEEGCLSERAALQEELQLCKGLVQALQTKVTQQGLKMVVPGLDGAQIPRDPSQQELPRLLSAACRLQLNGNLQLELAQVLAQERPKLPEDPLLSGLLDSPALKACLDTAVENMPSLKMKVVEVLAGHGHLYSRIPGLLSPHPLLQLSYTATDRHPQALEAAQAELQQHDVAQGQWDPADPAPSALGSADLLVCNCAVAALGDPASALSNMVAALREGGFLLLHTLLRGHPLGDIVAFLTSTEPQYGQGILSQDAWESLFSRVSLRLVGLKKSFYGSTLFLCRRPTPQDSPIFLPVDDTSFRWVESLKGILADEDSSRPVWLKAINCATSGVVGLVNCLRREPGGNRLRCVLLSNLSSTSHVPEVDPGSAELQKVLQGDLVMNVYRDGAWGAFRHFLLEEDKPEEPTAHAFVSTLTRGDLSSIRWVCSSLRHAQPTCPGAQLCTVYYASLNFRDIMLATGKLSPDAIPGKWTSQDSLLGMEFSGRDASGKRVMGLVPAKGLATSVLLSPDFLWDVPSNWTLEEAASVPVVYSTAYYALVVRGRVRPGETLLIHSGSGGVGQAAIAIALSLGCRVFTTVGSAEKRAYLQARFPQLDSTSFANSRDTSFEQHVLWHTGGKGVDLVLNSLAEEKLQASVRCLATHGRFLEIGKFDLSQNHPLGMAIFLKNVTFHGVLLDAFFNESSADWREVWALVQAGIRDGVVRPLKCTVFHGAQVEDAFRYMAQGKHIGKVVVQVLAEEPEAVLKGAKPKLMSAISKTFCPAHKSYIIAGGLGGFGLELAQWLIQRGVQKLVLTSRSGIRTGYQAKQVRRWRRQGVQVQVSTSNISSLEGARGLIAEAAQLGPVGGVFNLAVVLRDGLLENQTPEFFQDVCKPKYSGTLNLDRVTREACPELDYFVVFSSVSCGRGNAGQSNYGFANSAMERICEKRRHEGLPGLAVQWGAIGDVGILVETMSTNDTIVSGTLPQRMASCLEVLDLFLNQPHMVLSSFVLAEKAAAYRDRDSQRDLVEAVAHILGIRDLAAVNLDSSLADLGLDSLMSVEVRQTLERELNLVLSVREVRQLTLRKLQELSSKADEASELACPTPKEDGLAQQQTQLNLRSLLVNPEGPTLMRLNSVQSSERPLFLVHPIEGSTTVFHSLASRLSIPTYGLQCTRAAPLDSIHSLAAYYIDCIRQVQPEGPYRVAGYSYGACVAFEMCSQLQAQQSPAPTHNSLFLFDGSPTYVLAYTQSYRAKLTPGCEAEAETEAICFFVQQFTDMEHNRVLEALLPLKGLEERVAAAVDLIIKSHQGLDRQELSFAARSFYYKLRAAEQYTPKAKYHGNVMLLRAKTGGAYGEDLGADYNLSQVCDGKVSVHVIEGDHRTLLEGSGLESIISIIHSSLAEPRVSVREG
Peroxisome proliferator-activated receptor gamma (Homo sapiens), sequence (P37231 whole entry, looked up, the tested form may be a part): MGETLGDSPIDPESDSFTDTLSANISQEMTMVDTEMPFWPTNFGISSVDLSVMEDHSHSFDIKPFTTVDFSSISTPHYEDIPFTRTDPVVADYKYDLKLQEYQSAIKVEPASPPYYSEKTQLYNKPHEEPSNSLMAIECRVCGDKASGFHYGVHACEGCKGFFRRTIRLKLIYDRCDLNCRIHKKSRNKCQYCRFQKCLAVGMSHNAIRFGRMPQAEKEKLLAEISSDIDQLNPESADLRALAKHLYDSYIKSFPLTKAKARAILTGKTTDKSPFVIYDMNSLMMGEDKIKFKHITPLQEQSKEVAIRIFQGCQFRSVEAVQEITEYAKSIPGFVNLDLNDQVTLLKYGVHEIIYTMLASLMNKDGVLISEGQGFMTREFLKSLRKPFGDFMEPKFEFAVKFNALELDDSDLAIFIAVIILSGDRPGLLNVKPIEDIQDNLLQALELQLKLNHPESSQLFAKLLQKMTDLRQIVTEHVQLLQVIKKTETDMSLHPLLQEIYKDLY

Nc1ccc(Nc2ccccc2)cc1
outcome [1]: inactive
outcome [2]: inactive
outcome [3]: inactive
AC50 [4]: 83.7 µM (active)
AC50 [5]: 13.9 µM (active)
outcome [6]: inactive
AC50 [7]: 65.8 µM (active)
AC50 [8]: 4.03 µM (active)
outcome [9]: inactive
outcome [10]: inactive
outcome [11]: inactive
outcome [12]: inactive
outcome [13]: inactive
outcome [14]: inactive
outcome [15]: inactive
AC50 [16]: 50 µM (active)
AC50 [17]: 10.9 µM (active)

CC(C)c1cccc(C(C)C)c1N1C(=O)c2ccc(O)cc2C1=O
outcome [1]: inactive
outcome [2]: inactive
AC50 [4]: 32.5 µM (active)
AC50 [5]: 31.7 µM (active)
outcome [6]: inactive
AC50 [7]: 27.1 µM (active)
AC50 [8]: 16.7 µM (active)
AC50 [9]: 86.5 µM (active)
outcome [10]: inactive
AC50 [11]: 82.1 µM (active)
outcome [12]: inactive
outcome [13]: inactive
AC50 [14]: 82.4 µM (active)
outcome [15]: inactive
AC50 [16]: 84.1 µM (active)
AC50 [17]: 63.1 µM (active)

COc1cccc(-c2ccc(/C=C\CN3CCCCCC3)cc2Cl)c1
outcome [1]: inactive
outcome [2]: inactive
outcome [3]: inactive
outcome [4]: inactive
outcome [5]: inactive
outcome [6]: inactive
outcome [7]: inactive
outcome [8]: inactive
outcome [18]: inactive
outcome [19]: inactive
outcome [9]: inactive
AC50 [10]: 77.5 µM (active)
AC50 [11]: 45.2 µM (active)
outcome [13]: inactive
AC50 [15]: 69.7 µM (active)
AC50 [16]: 68.8 µM (active)
AC50 [17]: 45.2 µM (active)

C[C@](N)(Cc1ccc(O)c(O)c1)C(=O)O
outcome [1]: inactive
outcome [2]: inactive
outcome [9]: inactive
outcome [10]: inactive
outcome [11]: inactive
outcome [12]: inactive
outcome [13]: inactive
outcome [14]: inactive
outcome [15]: inactive
outcome [16]: inactive
AC50 [17]: 71.6 µM (active)

Cc1ccc(N)cc1O
outcome [1]: inactive
outcome [2]: inactive
outcome [3]: inactive
outcome [4]: inactive
AC50 [5]: 39.8 µM (active)
outcome [20]: inactive
outcome [6]: inactive
outcome [7]: inactive
outcome [8]: inactive
AC50 [18]: 40.9 µM (active)
outcome [19]: inactive
AC50 [9]: 50 µM (active)
outcome [10]: inactive
AC50 [11]: 26.3 µM (active)
outcome [12]: inactive
outcome [13]: inactive
outcome [14]: inactive
outcome [15]: inactive
outcome [16]: inactive
AC50 [17]: 26.4 µM (active)

CCC(C)(C)C(=O)O[C@H]1C[C@@H](C)C=C2C=C[C@H](C)[C@H](CC[C@@H]3C[C@@H](O)CC(=O)O3)[C@H]21
outcome [1]: inactive
outcome [2]: inactive
AC50 [3]: 0.338 µM (active)
outcome [4]: inactive
AC50 [5]: 0.809 µM (active)
outcome [6]: inactive
outcome [7]: inactive
AC50 [8]: 0.581 µM (active)
outcome [18]: inactive
outcome [19]: inactive
AC50 [9]: 0.24 µM (active)
outcome [10]: inactive
AC50 [11]: 10.9 µM (active)
outcome [12]: inactive
outcome [13]: inactive
outcome [15]: inactive
outcome [16]: inactive

— PubChem BioAssay (EPA / NIEHS)
